Assay [1] is described as follows: resazurin metabolic signal in HepG2 cells – cell-based, resazurin fluorescence, 24 h, PK04 Diversity Set, profiling panel (AID 1172). The conditions noted are these: HepG2 viability, higher = more signal. A general note: The colour change of resazurin is a common sign of viable cells or microbes.
The nature of assay [2]: budding yeast growth changes without added modifier – OD600, strain BY4716, 24 h, basal condition, primary screen (AID 1173). The conditions noted are these: S. cerevisiae BY4716 growth, OD600, 24 h; higher = more signal, called active from +8 up or from −8 down.
The nature of assay [3]: viability profiling in MM1S myeloma cells – cell-based, resazurin fluorescence, basal, 24 h, PK04 Diversity Set, profiling panel (AID 1174).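 Also: MM1S multiple myeloma cell line.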 To be noted: higher = more signal, called active from +8 up or from −8 down.
Assay [4] has as its target Dihydroorotate dehydrogenase (quinone), mitochondrial (Plasmodium falciparum (isolate 3D7)) (UniProt Q08210). Put plainly: inhibition of P. falciparum DHODH – biochemical, C-terminal His tag, absorbance 600 nm, primary screen (AID 1175).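 Also: recombinant parasite enzyme with a five histidine tag at its C terminus.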 The conditions noted are these: PfDHODH enzyme, DCIP absorbance 600 nm; higher = more signal, called active from +8 up or from −8 down.

Assay [5] can be described thus: inhibition of PAO1 biofilm formation – strain PAO1, LB-PBS medium, absorbance 600 nm, primary screen (AID 1176). The conditions noted are these: P. aeruginosa PAO1 growth/biofilm, A600, 12 h; higher = more signal.
Assay [6] in a line: growth modulation of vineyard yeast isolate – strain RM11-1a, OD600, basal, 24 h, primary screen (AID 1177).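 Also: cultures grown under basal conditions with no added stressor.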 The conditions noted are these: S. cerevisiae RM11-1a growth, OD600, 24 h; higher = more signal, called active from +8 up or from −8 down.
The nature of assay [7]: growth of efflux-deficient E. coli DRC39 – strain DRC39, OD650, 24 h, E. coli filamentation inducers, primary screen (AID 1178).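 Also: growth measured as culture turbidity by optical density at 650 nm.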 To be noted: E. coli DRC39 acrAB, higher = more signal, called active from +8 up or from −8 down.
Assay [8] can be described thus: growth of efflux-deficient E. coli DRC39 – strain DRC39, OD650, 48 h, E. coli filamentation inducers, primary screen (AID 1179).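 Also: screen aims at cell division blockers that make cells filament.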 The conditions noted are these: E. coli DRC39 delta-acrAB growth, higher = more signal, called active from +8 up or from −8 down.
The nature of assay [9]: viability profiling in RPMI8226 myeloma cells – cell-based, resazurin fluorescence, basal, 24 h, PK04 Diversity Set, profiling panel (AID 1180).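 Also: RPMI8826 multiple myeloma cell line at 5000 cells per well.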 To be noted: higher = more signal.
For assay [10], the target named is E3 ubiquitin-protein ligase XIAP (Homo sapiens) (UniProt P98170). The assay can be described thus: small molecules binding XIAP protein – biophysical, small-molecule microarray, fluorescence 635 nm, primary screen (AID 1181).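 Also: score merges 667 nm emission and signal to noise over triplicate slides.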 The conditions noted are these: higher = more signal.
Sequence of E3 ubiquitin-protein ligase XIAP (Homo sapiens) (P98170 whole entry, looked up, the tested form may be a part): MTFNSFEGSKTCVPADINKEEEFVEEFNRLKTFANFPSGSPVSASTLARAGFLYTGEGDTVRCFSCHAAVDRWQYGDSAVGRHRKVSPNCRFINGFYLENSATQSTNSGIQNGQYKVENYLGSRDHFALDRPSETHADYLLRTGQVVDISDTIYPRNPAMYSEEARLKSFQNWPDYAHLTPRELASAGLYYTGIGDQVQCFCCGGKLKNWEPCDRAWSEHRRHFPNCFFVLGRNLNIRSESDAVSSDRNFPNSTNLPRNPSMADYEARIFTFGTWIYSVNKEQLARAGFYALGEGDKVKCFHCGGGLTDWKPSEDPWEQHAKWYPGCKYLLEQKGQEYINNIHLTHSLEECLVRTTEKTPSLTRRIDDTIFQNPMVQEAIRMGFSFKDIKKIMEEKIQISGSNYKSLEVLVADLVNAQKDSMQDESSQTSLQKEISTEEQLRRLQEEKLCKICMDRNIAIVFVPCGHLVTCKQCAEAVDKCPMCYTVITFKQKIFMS
Assay [11] relates to XIP peptide (Xip251-270) binding. Put plainly: XIP fragment 251-270 binding compounds – biochemical, small-molecule microarray, fluorescence 635/667 nm, 0.1 µg/mL protein, primary screen (AID 1182). The conditions noted are these: fluorescent protein binding, 635 nm, higher = more signal, called active from +8 up or from −8 down.
The test system of the next assay is XIP peptide (Xip251-270). Put plainly: compounds binding XIP fragment 251-270 – biochemical, small-molecule microarray, fluorescence 635/667 nm, 0.5 µg/mL protein, primary screen (AID 1183). To be noted: fluorescence 635 nm, higher = more signal.
Assay [12] is described as follows: blood-stage malaria parasite viability loss – strain 3D7, DAPI fluorescence, 100 nL, primary screen (AID 1184).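 Also: parasites grown inside human red blood cells in medium with human serum.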 The conditions noted are these: P. falciparum 3D7 growth, 3 d, higher = more signal.
For assay [13], the target named is Homeobox protein Hox-A13 (Mus musculus) (UniProt Q62424). Put plainly: disruptors of Hoxa13 oligonucleotide interaction – biochemical, fluorescence polarization, labeled oligonucleotide, primary screen (AID 1185). To be noted: Hoxa13:DNA binding, 15 min, higher = more signal, called active from +8 up or from −8 down. (In general: In fluorescence polarisation assays a small probe gives low polarisation when free and higher when bound to something large.)
Sequence of Homeobox protein Hox-A13 (Mus musculus) (Q62424 whole entry, looked up): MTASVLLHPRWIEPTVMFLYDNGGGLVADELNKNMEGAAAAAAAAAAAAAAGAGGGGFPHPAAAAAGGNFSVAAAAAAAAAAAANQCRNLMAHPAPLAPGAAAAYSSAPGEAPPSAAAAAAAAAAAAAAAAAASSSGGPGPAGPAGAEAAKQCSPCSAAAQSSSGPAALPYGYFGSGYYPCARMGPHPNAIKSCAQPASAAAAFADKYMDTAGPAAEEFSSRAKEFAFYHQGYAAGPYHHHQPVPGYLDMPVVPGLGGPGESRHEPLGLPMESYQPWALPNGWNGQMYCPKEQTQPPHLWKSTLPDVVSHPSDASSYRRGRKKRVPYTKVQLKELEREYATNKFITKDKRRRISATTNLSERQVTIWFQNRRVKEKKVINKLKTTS

Assay [14] in a line: blockers of DNA damage checkpoint Chk1 activation – imaging, HeLa, hydroxyurea, phospho-Chk1 antibody, percent positive cells, primary screen (AID 1186). The conditions noted are these: hydroxyurea-induced phospho-Chk1 immunofluorescence imaging, higher = more signal.
Assay [15] is described as follows: blockers of DNA damage checkpoint Chk1 activation – imaging, HeLa, hydroxyurea, phospho-Chk1 nuclear intensity, primary screen (AID 1187). To be noted: hydroxyurea-induced phospho-Chk1 immunofluorescence imaging, higher = more signal.

Active and inactive are the calls of the source. Unless noted, no rule for the calls is given here.

Sequence of Dihydroorotate dehydrogenase (quinone), mitochondrial (Plasmodium falciparum (isolate 3D7)) (Q08210 whole entry, looked up): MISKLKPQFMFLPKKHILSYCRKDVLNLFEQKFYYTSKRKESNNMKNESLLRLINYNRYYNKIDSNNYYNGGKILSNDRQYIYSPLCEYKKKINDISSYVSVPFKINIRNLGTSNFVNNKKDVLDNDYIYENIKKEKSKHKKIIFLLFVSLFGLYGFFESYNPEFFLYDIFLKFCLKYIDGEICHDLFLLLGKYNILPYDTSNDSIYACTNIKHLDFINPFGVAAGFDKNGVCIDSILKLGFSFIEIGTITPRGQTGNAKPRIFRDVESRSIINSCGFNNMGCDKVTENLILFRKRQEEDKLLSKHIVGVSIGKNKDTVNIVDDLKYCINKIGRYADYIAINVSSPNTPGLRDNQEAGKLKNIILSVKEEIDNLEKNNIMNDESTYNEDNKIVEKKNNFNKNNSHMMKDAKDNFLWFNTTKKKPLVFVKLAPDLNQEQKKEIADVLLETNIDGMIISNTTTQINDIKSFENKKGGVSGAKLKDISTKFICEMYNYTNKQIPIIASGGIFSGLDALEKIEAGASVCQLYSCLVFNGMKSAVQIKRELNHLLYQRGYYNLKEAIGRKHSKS

Regarding `COCCCNC(=O)[C@]1(Cc2ccccc2N=[N+]=[N-])N=C(c2ccc(OCCCO)cc2)O[C@@H]1c1ccccc1N=[N+]=[N-]`, the z-score in assay [1] was -2.52; in assay [2], 0.298 (inactive); in [3] it was -3 (inactive); in [5], 1.07 (inactive); in assay [6] it was 0.315 (inactive); in assay [7], 0.342 (inactive). In addition, the z-score in assay [8] was -0.435 (inactive); in assay [9], -2.76; in assay [12] it was -2.11; in assay [13], -1.51 (inactive); in [14] it was -0.553 (inactive); in assay [15], -0.627 (inactive). The composite z-score in assay [4] is -0.282 (inactive); in assay [10] it was -0.0332; in [11], -0.207 (inactive); in the assay with XIP peptide (Xip251-270) it was 0.538.
In the case of `C=C(C(=O)CC[C@H](OC(=O)c1cccnc1)c1cccc(OCCO)c1)C(C)C`, the z-score was 0.0418 in assay [1]; 1.06 (inactive) in [2]; -1.16 (inactive) in [3]; -0.116 (inactive) in [5]; 2.01 (inactive) in assay [6]; 0.675 (inactive) in [7]. The z-score in [8] is 0.297 (inactive); in assay [9] it was -1.36; in assay [12] it was -2.09; in assay [13] it was -3.82 (inactive); in assay [14], -0.556 (inactive); in assay [15], -0.453 (inactive). The composite z-score in assay [4] was 0.612 (inactive); in [10], -0.0117; in [11] it was 0.24 (inactive); in the assay with XIP peptide (Xip251-270), 0.183.
As to `C=CCNC(=O)[C@H]1[C@@H]2C(=O)O[C@@H](c3ccccc3)[C@@H](c3ccccc3)N2[C@@H](c2ccccc2OCCO)[C@]12C(=O)N(C(=O)OCCOC)c1ccc(C#CC3=CCCCC3)cc12`, the z-score is -1.22 in [1]; 1.22 (inactive) in assay [2]; -5.62 (inactive) in [3]; 1.37 (inactive) in assay [5]; 2.81 (inactive) in assay [6]; -0.29 (inactive) in assay [7]. In addition, the z-score in assay [8] is 0.286 (inactive); in assay [9] it was -4.42; in assay [12], -2.12; in assay [13] it was 0.724 (inactive); in assay [14], 0.557 (inactive); in assay [15], 1.47 (inactive). Also, the composite z-score in assay [4] is 1.09 (inactive); in assay [10], 0.106; in assay [11], 0.234 (inactive); in the assay on XIP peptide (Xip251-270), 0.719.
As for `NC(N)=NCc1cn(CCc2c[nH]c3ccccc23)nn1`, the z-score was -0.739 in assay [1]; 0.274 (inactive) in assay [2]; -0.237 (inactive) in assay [3]; 0.0429 (inactive) in [5]; 0.191 (inactive) in assay [6]; 0.148 (inactive) in assay [7]. In addition, the z-score in assay [8] was -0.0579 (inactive); in [9], -0.533; in assay [12] it was 0.743; in assay [13] it was -2.09 (inactive); in [14] it was 0.568 (inactive); in [15], -0.248 (inactive). Also, the composite z-score is -26.7 (active) in assay [4], -0.163 in [10], 1.35 (inactive) in [11] and 0.937 in the assay on XIP peptide (Xip251-270).
Take `C=C[C@@H](COC(C)=O)NS(=O)(=O)c1ccc(Br)cc1`: the z-score is -1.44 in assay [1]; -11.8 (active) in assay [2]; -1.82 (inactive) in [3]; -0.152 (inactive) in assay [5]; 0.628 (inactive) in assay [6]; -0.528 (inactive) in assay [7]. For the same compound, the z-score in assay [8] is 0.0818 (inactive); in assay [9] it was -0.978; in assay [12], 0.4; in [13], 0.34 (inactive); in assay [14], -0.249 (inactive); in assay [15] it was -0.227 (inactive). Also, the composite z-score in assay [4] was -0.502 (inactive); in assay [10], -0.184; in assay [11], 0.0525 (inactive); in the assay on XIP peptide (Xip251-270), 0.113.
For the compound `O=C1O[C@@H](c2ccccc2)[C@@H](c2ccccc2)N2[C@@H](c3ccccc3OCCO)[C@]3(C(=O)Nc4ccc(C#CC5=CCCCC5)cc43)[C@@H](C(=O)NC[C@H](O)c3ccccc3)[C@H]12`, the z-score was -1.33 in [1]; 0.961 (inactive) in assay [2]; -7.07 (inactive) in [3]; 0.787 (inactive) in [5]; 0.979 (inactive) in assay [6]; -0.0029 (inactive) in assay [7]. The z-score in assay [8] was -0.208 (inactive); in [9], -5.79; in assay [12] it was -1.7; in [13] it was 1.62 (inactive); in assay [14], -0.336 (inactive); in assay [15], -0.415 (inactive). The composite z-score was 0.578 (inactive) in assay [4], -0.16 in assay [10], 0.409 (inactive) in [11] and 0.0598 in the assay on XIP peptide (Xip251-270).
With `[N-]=[N+]=Nc1ccccc1[C@@H]1OC(c2ccc(OCCCO)cc2)=N[C@]1(CCS(=O)(=O)c1ccccc1)C(=O)NCCN1CCOCC1`, the z-score in [1] is -0.376; in assay [2] it was -1.32 (inactive); in assay [3], -0.195 (inactive); in assay [5], 0.236 (inactive); in assay [6], -0.309 (inactive); in assay [7], 0.833 (inactive). In addition, the z-score in assay [8] is -0.278 (inactive); in [9] it was -0.659; in [12] it was -2.67; in [13], -3.85 (inactive); in [14] it was 0.147 (inactive); in assay [15], 0.222 (inactive). In addition, the composite z-score is 0.313 (inactive) in assay [4], -0.34 in [10], 0.691 (inactive) in [11] and 0.433 in the assay with XIP peptide (Xip251-270).
With `COc1ccc([Si](C)(C)[C@@H]2[C@@H](CCn3cc([C@H](O)c4ccccc4)nn3)O[C@]3(C(=O)N(Cc4ccc(N5CCOC5=O)cc4)c4ccccc43)[C@H]2C)cc1`, the z-score in assay [1] was 0.977; in [2] it was 0.146 (inactive); in assay [3] it was -0.806 (inactive); in assay [5], 0.483 (inactive); in [6] it was 1.54 (inactive); in [7], 0.323 (inactive). Further, the z-score in assay [8] is -0.0694 (inactive); in assay [9], -0.12; in [12], -2.78; in assay [13] it was -3.54 (inactive); in assay [14] it was 0.875 (inactive); in [15] it was 0.221 (inactive). For the same compound, the composite z-score was 0.181 (inactive) in [4], 0.049 in assay [10], 0.0449 (inactive) in [11] and 0.823 in the assay on XIP peptide (Xip251-270).

Source of the values: PubChem BioAssay.
